Results with a measured potency or affinity are listed apart. Active and inactive are the calls of the source.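 Rule for the calls: active = signal-lowering compounds whose fitted half-maximal concentration is at or below twice the top tested dose in every run; inconclusive = runs disagree, flat 30 to 70% inhibition, or poor curve fit; inactive = the rest.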
Target: Protein S100-A4 (Homo sapiens) (UniProt P26447)
Assay: S100A4-myosin IIA binding inhibitor potency, dose response, biochemical, fluorescence polarization, cherry-picked hits (AID 687001)
Details: FP, S100A4/TAMRA-myosin IIA peptide binding; series mostly up to 11 µM

Chain of Protein S100-A4 (Homo sapiens) (P26447 whole entry, looked up): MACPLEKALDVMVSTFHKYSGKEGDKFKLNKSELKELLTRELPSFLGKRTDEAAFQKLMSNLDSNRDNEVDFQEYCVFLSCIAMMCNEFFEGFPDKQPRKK

Row | Compound | outcome
1 | CCN(CC)C(=O)Cn1ccc(NC(C)=O)nc1=O | inactive
2 | COc1ccccc1NC(=O)N1CCCCN2[C@H](C1)[C@@H](c1ccc(C#CC3CC3)cc1)[C@@H]2CO | inactive
3 | O=C(CNC(=O)c1ccc(Cl)cc1Cl)OCc1cn2cc(Br)ccc2n1 | inactive
4 | CO[C@H]1CN(C)C(=O)c2cc(NC(C)=O)ccc2OC[C@H](C)N(Cc2ccccn2)C[C@H]1C | inactive
5 | COc1cccc(S(=O)(=O)N2CC[C@@H]3[C@@H](CO)Nc4ccc(C#Cc5ccccc5)cc4[C@@H]32)c1 | inactive
6 | CO[C@@H]1CN(C)C(=O)c2ccc(NC(=O)c3ccc4c(c3)OCO4)cc2OC[C@@H](C)N(Cc2ccc3c(c2)OCO3)C[C@H]1C | inactive
7 | CN1C(=O)c2cc(NC(=O)c3ccccc3Cl)ccc2OC[C@@H]2O[C@@H](CC(=O)NCC(F)(F)F)CC[C@H]21 | inactive
8 | Cc1noc(C)c1S(=O)(=O)N(C)C[C@H]1OCCCC[C@H](C)Oc2ccc(NS(=O)(=O)c3ccccc3)cc2C(=O)N([C@H](C)CO)C[C@@H]1C | inactive
9 | Cc1cc2nnc(SCC(=O)NCC(c3ccccc3)N(C)C)n2c2ccccc12 (centres undefined) | inactive
10 | Cc1ccc(CN2C(=O)CSCC2(C)C(=O)Nc2c(C)cccc2C)cc1 (centres undefined) | inactive
11 | Cc1ccc(F)cc1NC(=O)CN1C(=O)NC(C)(c2ccc3c(c2)OCCO3)C1=O (centres undefined) | inactive
12 | COc1ccc(C(=O)OCc2nnc(-c3ccccc3)o2)cc1S(=O)(=O)N1CCOCC1 | inactive
13 | Nc1nnc(COc2ccc(Br)cc2Br)s1 | inactive
14 | CCOC(=O)C1(C)CCN1C(=O)c1csnn1 (centres undefined) | inactive
